Screens (PubChem)
The list is not random: actives were taken first. Their share in the collection is about 6.2%.
ATXN viability: reduces viability in counter-screen for ATXN expression inhibitors | S2 cells (HEK-293 line with an ATXN2-luciferase reporter) viability, CellTiter-Fluor protease fluorescence, 24 h | Potency, µM (doses to about 56.7 µM), hits mostly cytotoxic | 400,000 compounds, 0.49% hits | AID 651635; also: nearly all actives have a fitted effect of over 40% in size
KB-3-1 tox: KB-3-1 parental cell cytotoxicity; AID 1347075; Potency, µM (top dose mostly 46.1 µM), actives largely listed as cytotoxic; KB-3-1 viability, CellTiter-Glo ATP luminescence, 72 h; 400,000 compounds, 1.4% hits; also: % is scaled to controls: 0 for no effect and ±100 for the full control effect; nearly all actives have a fitted effect of over 60% in size
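Multi-concentration cytotoxicity screen in KB-3-1 cells grown in DMEM lacking phenol red with 10% FBS. After 72 h at 37 °C with compound, ATP-dependent luminescence was recorded.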
KB-V1 MDR tox: KB-V1 MDR subline cytotoxicity. KB-V1 MDR cells viability, CellTiter-Glo, 72 h. Potency, µM (top dose mostly 46.1 µM), actives largely listed as cytotoxic. 400,000 compounds, 3.4% hits; also: % is scaled to controls: 0 for no effect and ±100 for the full control effect; nearly all actives have a fitted effect of over 60% in size
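Cytotoxicity toward P-gp-expressing KB-V1 cells was determined as loss of CellTiter-Glo luminescence after 72 h at 37 degrees C. Compounds were tested in quantitative HTS format across a concentration range, with curves fitted to normalized data.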
HT1080NT lethal: kills 2HG-producing HT-1080-NT fibrosarcoma cells. HT-1080-NT fibrosarcoma viability, CellTiter-Glo ATP luminescence, 48 h. Potency, µM (highest dose often 46.1 µM), for inactives: at the highest dose activity, negative = less viability, most hits filed as cytotoxic. 360,000 compounds, 1.6% hits. AID 686970;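 also: NT is the 2HG producing partner of a matched IDH1 knockdown line; 0% = DMSO-treated cells and -100% = media-only wells without cells; nearly all actives have a fitted effect of over 55% in size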
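Luminescent CellTiter-Glo readout after 48 hours of compound exposure at 37 degrees C defined viability of HT-1080-NT cells. Activity was normalized to DMSO wells and cell-free media wells; concentration-response curves were fitted and assigned curve classes.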
HT1080 IDH1KD tx: HT-1080 IDH1 knockdown cell toxicity (counter line); HT-1080 IDH1 knockdown viability, ATP luminescence, 48 h; Potency, µM (top dose mostly 46.1 µM), inactives show at the top dose activity, negative = toxicity, hits mostly cytotoxic; 360,000 compounds, 2% hits;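 also: 0% = DMSO wells and -100% = cell-free medium wells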
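Viability of IDH1-knockdown HT-1080 fibrosarcoma cells was assessed by CellTiter-Glo after 48 h at 37 °C with titrated compound; concentration-effect curves were classified by fit quality and response size.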
ATXN2 expr inh: inhibitors of ATXN2 expression | HEK-293 ATXN2-luciferase reporter, luminescence, 24 h | Potency, µM (top dose mostly 57 µM), for the others: at the top dose activity change, negative = inhibition, most hits filed as inhibitors | 360,000 compounds, 0.72% hits; also: % is scaled to controls: 0 for no effect and ±100 for the full control effect; nearly all actives have a fitted effect of over 55% in size
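qHTS (up to 57 uM final) was run with 24 h compound exposure of reporter cells at 37 °C. Each well was multiplexed: SteadyGlo luminescence measured ATXN2-luciferase expression after a fluorogenic Gly-Phe-AFC viability readout (25 uM final).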
Starred values were filed as active, the others as inactive; i = inactive; u = inconclusive; x = no result shown. Calls follow the shape of the dose curve; as a rule, active = well fitted curve in the direction sought with a large enough effect; inconclusive = small, poorly fitted or top-dose-only effect, or another doubt; inactive = no such curve, though single readings can be large; an effect the other way counts as inactive or inconclusive. Potency is read from the fitted curve at half-maximal effect.

SMILES	ATXN viability	KB-3-1 tox	KB-V1 MDR tox	HT1080NT lethal	HT1080 IDH1KD tx	ATXN2 expr inh
CCOC(=O)c1c(C)oc2ncnc(Nc3cc(C)cc(C)c3)c12	i	i	i	x	x	0%
O=C(COc1ccc(C(=O)c2ccccc2)cc1)NCc1ccc(F)cc1	u	u	u	2.1µM*	2.3µM*	-22%
COc1ccc(-c2nn(-c3ccccc3)cc2/C=C/C(=O)OCC(=O)Nc2ccc(C#N)cc2)cc1	i	i	9.2µM*	3%	20%	-11%
COCCCNC(=S)NC(=O)c1ccc(C)cc1	i	i	18µM*	0%	14%	43%
Cc1c(NC(=O)c2sc3ccccc3c2Cl)cccc1-c1nc2ccccc2o1	i	i	u	x	x	10%
CC1CCN(c2oc(-c3cccs3)nc2S(=O)(=O)c2ccc(Cl)cc2)CC1	i	i	i	x	x	-8%
CC(=O)c1ccc(NC(=O)Nc2nnc(-c3ccncc3)s2)cc1	x	i	i	x	x	x
O=C(Nc1ccc(Oc2ccccc2)cc1)C1CCN(S(=O)(=O)c2ccccc2)CC1	u	u	6.5µM*	x	x	-34%
CCOc1ccccc1NC(=O)CN1C(=O)COc2ccc(S(=O)(=O)Nc3ccccc3)cc21	u	i	i	x	x	-11%
O=C(Cn1cnc2c(cnn2-c2ccc(F)cc2)c1=O)N1CCCc2ccccc21	i	u	2.9µM*	-1%	-11%	1%
COC(=O)N/N=C/c1cn(Cc2ccc(Cl)cc2Cl)c2ccccc12	u	u	16µM*	-18%	-24%	-33%
CC(C)C(=O)NC(=S)Nc1ccc(S(=O)(=O)N(C)Cc2ccccc2)cc1	i	u	u	u	21µM*	-21%
c1ccc(OCc2nnc3ccc(-c4ccccc4)nn23)cc1	x	i	i	x	x	x
Cc1ccccc1NC(=O)N1c2ccccc2CC1C (centres undefined)	i	i	i	4%	5%	15%
C[C@H](NC(=O)OC(C)(C)C)c1nnc(SCc2c(F)cccc2Cl)o1	i	i	u	x	x	-10%
c1ccc(CCNc2nc(-c3ccncc3)nc3ccccc23)cc1	i	u	15µM*	u	4.1µM*	u
CCc1nc2ccc(C(=O)Nc3ccc(NC(C)=O)cc3)cn2c1N(C)CCCc1ccccc1	u	i	i	0%	-21%	u
COc1cc(=O)n2c(c1C(=O)N(C)Cc1nccs1)CCN(Cc1ccc(F)c(F)c1)CC2	i	x	x	x	x	x
Cc1ccc(NC(=O)/C(C#N)=C(\N)C(Cl)(Cl)Cl)nc1	u	18µM*	u	u	u	-15%
O=C1CSC(=S)N1Cc1cccnc1	u	4.6µM*	2.9µM*	u	u	u
Cn1nnnc1Sc1ncnc2scc(-c3ccccc3Br)c12	u	i	i	x	x	25µM*
c1ccc2cc(CCO[C@H]3CCCCO3)ncc2c1	i	i	i	-1%	-2%	u
O=C(Nc1cccc(C(F)(F)F)c1)C1Cc2c(-c3ccccc3Oc3ccccc3)ccnc2O1 (centres undefined)	i	u	18µM*	u	u	u
COC(=O)c1cccnc1-n1c(=O)c2cccnc2n(Cc2ccc(Cl)cc2)c1=O	i	u	23µM*	-22%	-21%	-10%
Cc1nc(C(=O)Nc2ccc(Cl)cc2Cl)nn1-c1cc(OC(C)C)c(Cl)cc1Cl	i	i	i	11%	1%	5%
SMILES	ATXN viability	KB-3-1 tox	KB-V1 MDR tox	HT1080NT lethal	HT1080 IDH1KD tx	ATXN2 expr inh
COc1ccc(C2=NN(C(N)=S)C(c3ccccc3)C2)cc1 (centres undefined)	i	i	u	-26%	u	21%
COc1ccc(CCC(=O)Nc2cc(Cl)ccc2OC)cc1	i	i	21µM*	-24%	-11%	-18%
O=C1/C(=C\c2ccc(Br)o2)SC(=Nc2ccccc2)N1c1ccccc1	u	i	9.2µM*	4%	0%	-12%
C/C(CCc1ccc2c(c1)OCO2)=N\NC(=S)NC(C)C	7.1µM*	i	i	-4%	1%	7.9µM*
Cc1ncc2c(c1CNC(=O)/C=C/c1cccs1)CCN(C(=O)c1noc3c1CCCC3)C2	i	x	x	x	x	x
CCCCCCC[n+]1c(/C=C/c2ccc(N(C)C)cc2)sc2ccccc21	x	i	u	x	x	x
COc1cccc(C(C(=O)NC2CCCC2)N(Cc2ccco2)C(=O)c2ccco2)c1OC (centres undefined)	i	i	2.9µM*	u	-17%	-6%
CC1(C)OC2C(CO)OC(n3cnc4c(=S)nc(N)[nH]c43)C2O1 (centres undefined)	i	u	u	u	-7%	-10%
CCc1ccc(-c2nc(CSCC(=O)NCCCN3CCCC3=O)c(C)o2)cc1	i	i	16µM*	-1%	-4%	-16%
CCn1cc(C(=O)OCC(=O)Nc2cc(Cl)ccc2C)c(=O)c2ccc(C)nc21	i	i	i	x	x	7%
CC(=O)OCC(=O)[C@@]12OC(C)(C)O[C@H]1C[C@H]1[C@@H]3C[C@H](F)C4=CC(=O)C=C[C@]4(C)[C@@]3(F)[C@@H](O)C[C@@]12C	x	x	x	x	x	-17%
CCCOc1ccc(CC2C(=O)Nc3ccc(Br)cc32)cc1 (centres undefined)	u	i	i	x	x	-24%
COc1ccc2cc(CNCc3ccccc3C(F)(F)F)c(N3CCCC(CO)C3)nc2c1 (centres undefined)	i	x	x	x	x	x
